Source: PubChem BioAssay
Records with an inconclusive call do not appear. Activity calls are given as the source filed them.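 How the source made its calls, unless noted: active means RAM network inhibition above 8.4% in each of two replicates, 3 SD over the compound average; inconclusive means above 8.4% inhibition in only one replicate; inactive means 8.4% inhibition or less in each replicate.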

Assays:
[1] = Her2 expression decrease, cell viability multiplex – SKBR3 breast tumor cells, AlphaScreen, ATP viability, primary screen (AID 461;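 active means Her2 level under about 52% in both replicate screens, with viability over 70% of control, limit read from the data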;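 on Her2 level: lower value means less Her2 protein in the cells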;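 on viability: percent of carrier control wells set as 100% viability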); settings: SKBR3 Her2 protein level, 18-24 h, measured here: SKBR3 viability, ATP luminescence, at 10 µM
[2] = target: Receptor tyrosine-protein kinase erbB-2 (Homo sapiens) (UniProt P04626); experiment: as above; settings: 18-24 h, at 10 µM, stronger effect = lower value
[3] = reduced viability of SK-BR-3 breast cancer cells – cell-based, 24 h, human, pilot screen (AID 572;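 active means viability at or below 10% of carrier control in both of two separate runs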;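 further: compound exposure lasted between 18 and 24 h rather than exactly 24 h; 100% = carrier-treated control wells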); settings: SK-BR-3 viability, CellTiter-Glo luminescence, at 10 µM, stronger effect = lower value
[4] = HUVEC growth inhibition – cell-based, human, primary screen (AID 575;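 active means viability at or below 30% in both replicate assays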;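 further: 100% = median of untreated cell wells with 0.1% DMSO on each plate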); settings: HUVEC proliferation, CellTiter-Glo luminescence, 72 h; at 10 µM; stronger effect = lower value
[5] = H69AR cell proliferation blockers – human, duplicate replicates, primary screen (AID 580;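 active means viability at or under a set limit in both replicates, limit being median viability minus 3 SD, cut at about 48% in these data, passing the limit was not always enough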;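 further: 100% = mean luminescence of untreated wells and 0% = no signal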); settings: H69AR lung tumor cells viability, ATP luminescence, 72 h; at 10 µM; stronger effect = lower value
[6] = MRP1 drug-resistance reversers in H69AR cells – cell-based, doxorubicin co-treatment, pilot screen (AID 601;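 active means viability loss from added drug above about 55%, and viability with drug at most 40%, in both replicates, limit read from the data, passing the limit was not always enough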); settings: CellTiter-Glo, 72 h, at 10 µM; for differential viability (reversal): stronger effect = higher value
[7] = yeast transport mutant growth inhibition pilot in 384-well plates, post-Golgi transport modulator project (AID 636; in the data active means inhibition above about 31%); settings: absorbance 615 nm, about 18 h, stronger effect = higher value
[8] = growth suppression of yeast trafficking mutant, preliminary HTS, modulators of trafficking downstream of Golgi apparatus project, 1536-format plate, OD 615 nm (AID 637; in the data active means inhibition above about 30%); settings: yeast transport mutant growth, absorbance 615 nm, 18 h; stronger effect = higher value
[9] = S. cerevisiae growth inhibition in permissive medium (OD615), pilot counter-assay for S. cerevisiae lifespan shortening project, permissive growth control (AID 705;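 active means growth inhibition above 25% in both replicates, a cutoff set 3 SD above the mean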); settings: OD615, 24 h, at 10 µM, stronger effect = higher value
[10] = S. cerevisiae growth inhibition in restrictive medium, OD615, pilot screen, restrictive growth control, yeast lifespan reduction project (AID 706;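 active means growth inhibition above a set limit, 3 SD over mean compound inhibition, in both replicates, cut at about 43% in these data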;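 further: modified DeaD lifespan yeast strain shifted to restrictive glucose medium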); settings: OD615, 48 h, at 10 µM, stronger effect = higher value
[11] = doxorubicin toxicity protection in MRP-1 cells – H69AR cells, CellTiter-Glo, duplicate, MRP-1 activator project, pilot screen (AID 807;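 active means viability increase at or above a cutoff of the median across tested compounds plus 3 SD, cut at about 8.5% in these data, passing the limit was not always enough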;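 further: compound pretreatment 18-22 h then 72 h combined with doxorubicin; 0% = doxorubicin alone and 100% = vehicle without doxorubicin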); settings: H69AR viability with doxorubicin, CellTiter-Glo luminescence; at 10 µM; stronger effect = higher value
[12] = viability of HCT116 without oncogenic beta-catenin – human colon tumor cells, pilot screen (AID 823;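 active means cell viability at or below a set limit in both duplicate runs, the limit being the all-compound median minus 4 SD, cut at about 23% in these data, passing the limit was not always enough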;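 further: 0% = wells killed by 20 µM Hyamine and 100% = untreated DMSO cell wells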); settings: HCT116 beta-catenin knockout viability, CellTiter-Glo, 60 h; at 10 µM; stronger effect = lower value
[13] = viability of PTEN-null HCT116 cells – cell-based, HCT116 clonal line, CellTiter-Glo, pilot screen (AID 824;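 active means viability at or below 27.92% in each of two runs, the all-compound median minus 4 SD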;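 further: 0% = 20 µM Hyamine control and 100% = vehicle cell control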); settings: HCT116 PTEN-deleted viability, 60 h, at 10 µM, stronger effect = lower value
[14] = RAM pathway blockade in budding yeast – dse1pr::URA3 reporter, 5-FOA selection, pilot screen (AID 869;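 active means inhibition over a set limit, the all-compound mean plus 3 SD, in both replicate runs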;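 further: 0% = DMSO wells with no growth and 100% = 10 µM 1-NA-PP1 with full growth; RAM network block rescues cells from 5-FOA so hits raise OD615 growth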); settings: S. cerevisiae dse1pr::URA3 5-FOA growth, OD615, 2 d; at 10 µM; stronger effect = higher value; strain carries analog-sensitive mutant Cbk1 kinase
[15] = RAM signaling pathway blockade in yeast – S. cerevisiae, Pdr1DBD-CYC8 efflux-inhibited sensitized strain, primary screen (AID 1298);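 further: 0% = DMSO untreated cells without growth and 100% = 10 µM 1-NA-PP1 full growth; higher means more yeast growth rescued from 5-FOA killing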; settings: S. cerevisiae cbk1-as DSE1-URA3 strain, 5-FOA growth OD615, 2 d; at 50 µM; stronger effect = higher value
[16] = H69AR cells + 2 uM doxorubicin, measured here: viability with 2 uM doxorubicin, stronger effect = lower value
[17] = H69AR cells, compound alone cytotoxicity

Chain of Receptor tyrosine-protein kinase erbB-2 (Homo sapiens) (P04626 whole entry, looked up): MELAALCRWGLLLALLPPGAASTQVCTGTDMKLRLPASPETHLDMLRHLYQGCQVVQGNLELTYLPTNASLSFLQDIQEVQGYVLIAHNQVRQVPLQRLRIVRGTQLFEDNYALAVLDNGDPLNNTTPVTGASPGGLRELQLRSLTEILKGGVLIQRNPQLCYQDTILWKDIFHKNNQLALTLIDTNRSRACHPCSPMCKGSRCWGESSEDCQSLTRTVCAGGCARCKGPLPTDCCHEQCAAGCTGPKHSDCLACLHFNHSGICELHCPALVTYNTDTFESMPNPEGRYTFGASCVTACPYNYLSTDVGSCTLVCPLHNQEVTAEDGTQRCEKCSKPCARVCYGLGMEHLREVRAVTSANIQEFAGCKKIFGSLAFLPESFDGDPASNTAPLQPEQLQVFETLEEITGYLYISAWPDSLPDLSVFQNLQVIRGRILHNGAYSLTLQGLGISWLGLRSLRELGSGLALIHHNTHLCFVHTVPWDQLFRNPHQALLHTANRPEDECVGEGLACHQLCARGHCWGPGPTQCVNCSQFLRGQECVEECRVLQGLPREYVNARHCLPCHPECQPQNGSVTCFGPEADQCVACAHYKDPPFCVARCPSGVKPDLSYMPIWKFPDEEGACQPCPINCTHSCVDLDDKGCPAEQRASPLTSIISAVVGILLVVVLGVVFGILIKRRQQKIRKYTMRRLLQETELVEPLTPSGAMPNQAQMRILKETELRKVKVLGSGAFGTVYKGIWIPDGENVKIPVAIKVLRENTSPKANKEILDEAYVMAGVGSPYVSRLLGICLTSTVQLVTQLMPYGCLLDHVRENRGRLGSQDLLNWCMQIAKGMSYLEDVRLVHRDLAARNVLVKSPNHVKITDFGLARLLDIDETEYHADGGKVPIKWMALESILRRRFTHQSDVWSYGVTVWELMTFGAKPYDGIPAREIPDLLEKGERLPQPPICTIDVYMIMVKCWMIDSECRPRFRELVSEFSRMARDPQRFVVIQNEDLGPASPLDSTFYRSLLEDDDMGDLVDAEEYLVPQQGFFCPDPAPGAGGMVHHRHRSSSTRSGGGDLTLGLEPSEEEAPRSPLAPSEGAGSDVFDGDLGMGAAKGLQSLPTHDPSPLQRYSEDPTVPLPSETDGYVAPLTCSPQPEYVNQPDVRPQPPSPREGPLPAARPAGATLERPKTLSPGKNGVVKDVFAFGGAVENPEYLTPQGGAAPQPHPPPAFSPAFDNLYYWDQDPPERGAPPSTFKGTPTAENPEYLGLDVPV

SMILES | viability [1] [%] | Her2 level [2] | viability [3] | viability [4] | viability [5] | differential viability (reversal) ([6]; H69AR cells + 2 uM doxorubicin) | viability [6, 16] [%] | viability [6, 17] [%] | inhibition [7] | inhibition [8] | growth inhibition [9] | growth inhibition [10] | viability increase [11] | viability [12] | viability [13] | inhibition [14] | RAM network inhibition [15]
Cc1cc(C)c(NC(=O)CSc2nc3c(c(=O)n2C)SC(C)C3)c(C)c1 (stereo not drawn) | 93.5 | 118% (inactive) | 93.5% (inactive) | 96.7% (inactive) | 90% (inactive) | -6.17% (inactive) | 96.2 | 90 | -2.67% (inactive) | 10% (inactive) | -7.85% (inactive) | -17.5% (inactive) | -0.13% (inactive) | 85.7% (inactive) | 77.5% (inactive) | 1.58% (inactive) | 4.95% (inactive)
O=C(NCCN1C(=O)C2C3C=CC(C3)C2C1=O)N1CCOCC1 (stereo not drawn) | 89.5 | 106% (inactive) | 89.5% (inactive) | 90.2% (inactive) | 93.7% (inactive) | 4.75% (inactive) | 88.9 | 93.7 | 0.67% (inactive) | -2.5% (inactive) | -8.54% (inactive) | 8.98% (inactive) | -1.43% (inactive) | 105% (inactive) | 94.9% (inactive) | 1.08% (inactive) | 0.73% (inactive)
CN1CCN(c2nc3c(c(=O)[nH]c(=O)n3C)n2CCSc2nc3ccccc3s2)CC1 | 87 | 90.5% (inactive) | 87% (inactive) | 98% (inactive) | 75.2% (inactive) | -10.6% (inactive) | 85.8 | 75.2 | -0.51% (inactive) | 1% (inactive) | -6.02% (inactive) | -0.85% (inactive) | -2.32% (inactive) | 98.3% (inactive) | 91.9% (inactive) | 2.66% (inactive) | -1.87% (inactive)
CC(=O)OC1c2ccccc2C(=O)N1Cc1ccccc1Cl (stereo not drawn) | 93.5 | 92.5% (inactive) | 93.5% (inactive) | 91.3% (inactive) | 88.5% (inactive) | -2.26% (inactive) | 90.8 | 88.5 | -5.87% (inactive) | -4.83% (inactive) | -1.57% (inactive) | 5.51% (inactive) | -3.19% (inactive) | 74.6% (inactive) | 91.5% (inactive) | 0.06% (inactive) | 5.73% (inactive)
Cc1sc2nc(SCC(=O)NCCO)n(C)c(=O)c2c1C | 91 | 108% (inactive) | 91% (inactive) | 104% (inactive) | 88% (inactive) | -6.7% (inactive) | 94.7 | 88 | 0.77% (inactive) | -8.33% (inactive) | -9.24% (inactive) | -20.8% (inactive) | -1.81% (inactive) | 105% (inactive) | 94.6% (inactive) | 3.88% (inactive) | 2.59% (inactive)
CC1=C(C(=O)Nc2cccnc2)C(c2ccc(C(C)C)cc2)n2ncnc2N1 (stereo not drawn) | 89.5 | 105% (inactive) | 89.5% (inactive) | 103% (inactive) | 97.8% (inactive) | 26.7% (inactive) | 71.1 | 97.8 | -2.13% (inactive) | -2.83% (inactive) | -9.26% (inactive) | -12.1% (inactive) | -3.03% (inactive) | 96.6% (inactive) | 102% (inactive) | 0.44% (inactive) | 1.4% (inactive)
Cc1cccc(C2CC(c3ccc(Cl)cc3)Nc3nc(N)nn32)c1 (stereo not drawn) | 91 | 113% (inactive) | 91% (inactive) | 103% (inactive) | 96.6% (inactive) | -10.4% (inactive) | 107 | 96.6 | 0.4% (inactive) | -5.25% (inactive) | 0.43% (inactive) | 23.9% (inactive) | 4.33% (inactive) | 82.1% (inactive) | 74.9% (inactive) | 0.01% (inactive) | 3.62% (inactive)
CCOC(=O)N1CCC(NC(=O)c2ccc(CS(=O)(=O)c3c(Cl)cccc3Cl)o2)CC1 | 84.5 | 90% (inactive) | 84.5% (inactive) | 95.8% (inactive) | 104% (inactive) | 6.95% (inactive) | 96.6 | 104 | 2.31% (inactive) | 0.83% (inactive) | -12.4% (inactive) | -27.1% (inactive) | -1.87% (inactive) | 106% (inactive) | 93.5% (inactive) | 1.53% (inactive) | 2.82% (inactive)
CCC(C)C(NC(=O)C1CCC(C)CC1)C(=O)NCc1cccnc1 (stereo not drawn) | 99 | 87.5% (inactive) | 99% (inactive) | 82.4% (inactive) | 102% (inactive) | 5.36% (inactive) | 96.3 | 102 | -6.89% (inactive) | 3.17% (inactive) | -12.5% (inactive) | -2.67% (inactive) | -0.91% (inactive) | 86.4% (inactive) | 87.7% (inactive) | 0.265% (inactive) | 4.7% (inactive)
